Drawing on PubChem BioAssay (NCATS), this text covers activity, negative = inhibition and Potency for 10 molecules.

A short description of assay [1]: qHTS profiling for inhibitors of Plasmodium falciparum proliferation (AID 504749).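 As to activity, negative = inhibition: 0% = DMSO vehicle and full inhibition = artemisinin control.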 As to all read-outs here: nearly all actives have a fitted effect of over 60% in size. To be noted: P. falciparum in erythrocytes, SYBR Green DNA, 72 h; for activity, negative = inhibition: at 28.7 µM (top of the series). The essentials: (§1)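 In a 72 h erythrocytic culture (37 C, humidified, 5% CO2) at 2.5% hematocrit and 0.3% starting parasitemia, compounds were tested; SYBR Green I in detergent lysis buffer stained parasite DNA overnight.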
A general note: In qHTS, concentration-response curves come from the screen itself.

The subject of assay [2] is 3D7. Described as above. To be noted: P. falciparum in erythrocytes, SYBR Green DNA, 72 h; series mostly up to 28.7 µM. The essentials: as §1
Assay [3] has as its system 7G8. Described as above. The following applies: P. falciparum in erythrocytes, SYBR Green DNA, 72 h; series mostly up to 28.7 µM. The method, boiled down: as §1
The subject of assay [4] is AA1029. The assay is described as above. To be noted: P. falciparum in erythrocytes, SYBR Green DNA, 72 h; series mostly up to 28.7 µM. The essentials:
as §1

Assay [5] concerns AS120. Described as above. To be noted: P. falciparum in erythrocytes, SYBR Green DNA, 72 h; series mostly up to 28.7 µM. The essentials: as §1
Assay [6] relates to ATS189. The description is as above. The following applies: P. falciparum in erythrocytes, SYBR Green DNA, 72 h; series mostly up to 28.7 µM. The essentials:
as §1

Assay [7] relates to ATS95. Described as above. The following applies: P. falciparum in erythrocytes, SYBR Green DNA, 72 h; series mostly up to 28.7 µM. The method, boiled down: as §1
Assay [8] relates to C2A. The assay is described as above. The following applies: P. falciparum in erythrocytes, SYBR Green DNA, 72 h; series mostly up to 28.7 µM. The essentials: as §1
For assay [9], the system named is CP185. The description is as above. To be noted: P. falciparum in erythrocytes, SYBR Green DNA, 72 h; series mostly up to 28.7 µM. The essentials:
as §1

Assay [10] relates to CP191. The assay is described as above. The following applies: P. falciparum in erythrocytes, SYBR Green DNA, 72 h; series mostly up to 28.7 µM. The method, boiled down: as §1
For assay [11], the system named is CP192. The assay is described as above. The following applies: P. falciparum in erythrocytes, SYBR Green DNA, 72 h; series mostly up to 28.7 µM. The method, boiled down:
as §1

The test system of assay [12] is CP194. The description is as above. The following applies: P. falciparum in erythrocytes, SYBR Green DNA, 72 h; series mostly up to 28.7 µM. The method, boiled down: as §1
Assay [13] relates to CP201. The assay is described as above. The following applies: P. falciparum in erythrocytes, SYBR Green DNA, 72 h; series mostly up to 28.7 µM. The method, boiled down: as §1
The test system of assay [14] is CP203. Described as above. The following applies: P. falciparum in erythrocytes, SYBR Green DNA, 72 h; series mostly up to 28.7 µM. The essentials: as §1
In assay [15] the test system is CP211. The description is as above. To be noted: P. falciparum in erythrocytes, SYBR Green DNA, 72 h; series mostly up to 28.7 µM. The method, boiled down:
as §1

Assay [16] deals with CP215. The description is as above. To be noted: P. falciparum in erythrocytes, SYBR Green DNA, 72 h; series mostly up to 28.7 µM. The method, boiled down:
as §1

Assay [17] has as its system CP217. The description is as above. To be noted: P. falciparum in erythrocytes, SYBR Green DNA, 72 h; series mostly up to 28.7 µM. The method, boiled down: as §1
The test system of assay [18] is CP237. The description is as above. The following applies: P. falciparum in erythrocytes, SYBR Green DNA, 72 h; series mostly up to 28.7 µM. The method, boiled down:
as §1

In assay [19] the test system is CP238. The assay is described as above. To be noted: P. falciparum in erythrocytes, SYBR Green DNA, 72 h; series mostly up to 28.7 µM. The method, boiled down:
as §1

Each structure is given as a SMILES string. Inconclusive results are not listed. A number with no mark means an inactive call. The source made the active and inactive calls. Calls follow the shape of the dose curve; as a rule, active = well fitted inhibition curve with a large enough effect; inconclusive = small, poorly fitted or top-dose-only effect; inactive = flat fitted curve, though single readings scatter.
Potency is read from the fitted curve at half-maximal effect.

With `O=C(Nc1ncc([N+](=O)[O-])s1)c1cccs1`, the activity, negative = inhibition is 5.2% in assay [1] (parasite line A) and -2.66% in [1] (parasite line B). Moreover, the Potency result in assay [2], in [3], in assay [4], in assay [5], in assay [6] and in assay [7] was “inactive” each time. For the same molecule, the Potency entry in [8], in assay [9], in assay [10], in assay [11], in assay [12] and in assay [13] was “inactive” each time. Further, the Potency result in assay [14], in [15], in [16], in assay [17], in assay [18] and in [19] was “inactive” each time.
Turning to `CCN1/C(=C/C=C/c2sc3ccccc3[n+]2CC)Sc2ccccc21`, the Potency in assay [1] (parasite line A) was 0.0891 µM (active); in assay [1] (parasite line B), 0.178 µM (active); in [2] it was 0.141 µM (active); in assay [3], 0.0794 µM (active); in [4], 0.178 µM (active); in assay [5], 0.199 µM (active). Further, the Potency was 0.158 µM (active) in assay [6]; 0.178 µM (active) in assay [7]; 0.126 µM (active) in assay [8]; 0.112 µM (active) in [9]; 0.1 µM (active) in [10]; 0.379 µM (active) in assay [11]. The Potency was 0.478 µM (active) in [12]; 0.849 µM (active) in [13]; 0.675 µM (active) in assay [14]; 0.379 µM (active) in assay [15]; 0.675 µM (active) in [16]; 0.178 µM (active) in [17]. Besides, the values for the Potency in assay [18] and in [19] were 0.158 µM (active) and 0.126 µM (active), respectively.
As for `CCCCCCCCCCCCCC[N+](C)(C)Cc1ccccc1`, the Potency is 4.47 µM (active) in [1] (parasite line A); 7.94 µM (active) in assay [1] (parasite line B); 3.55 µM (active) in [2]; 2.24 µM (active) in [3]; 6.31 µM (active) in assay [4]; 7.08 µM (active) in assay [5]. Also, the Potency was 7.08 µM (active) in [6]; 7.08 µM (active) in assay [7]; 3.98 µM (active) in assay [8]; 6.31 µM (active) in assay [9]; 2.51 µM (active) in assay [10]; 6.75 µM (active) in assay [11]. The Potency was 6.75 µM (active) in [12]; 7.57 µM (active) in assay [13]; 6.01 µM (active) in assay [14]; 4.26 µM (active) in assay [15]; 5.36 µM (active) in assay [16]; 5.62 µM (active) in assay [17]. Further, the Potency is 5.62 µM (active) in assay [18] and 7.08 µM (active) in assay [19].
In the case of `Oc1ccccc1C=NCc1ccccc1`, the activity, negative = inhibition in assay [1] (parasite line A) is 2.18%; in [1] (parasite line B) it was -16.9%. The Potency result in assay [2], in [3], in assay [4], in assay [5], in assay [6] and in [7] was “inactive” throughout. In addition, the Potency result in assay [8], in assay [9], in assay [10], in assay [11], in [12] and in assay [13] was “inactive” throughout. Besides, the Potency entry in assay [14], in assay [15], in [16], in [17], in assay [18] and in assay [19] was “inactive” throughout.
Regarding `CCCCCCCCCCCCCC(=O)OC(C)C`, the activity, negative = inhibition in assay [1] (parasite line A) was 2.55%; in assay [1] (parasite line B), 10.9%. The Potency result in assay [2], in assay [3], in [4], in assay [5], in [6] and in assay [7] was “inactive” in each case. The Potency entry in assay [8], in assay [9], in assay [10], in assay [11], in assay [12] and in assay [13] was “inactive” in each case. The Potency result in assay [14], in [15], in assay [16], in [17], in assay [18] and in assay [19] was “inactive” in each case.
For the molecule `CCCCC(CC)COC(=O)c1ccc(N(C)C)cc1` (stereo not given), the values for the activity, negative = inhibition in assay [1] (parasite line A) and in assay [1] (parasite line B) were 7.25% and -4.81%, respectively. In addition, the Potency entry in assay [2], in assay [3], in [4], in assay [5], in assay [6] and in assay [7] was “inactive” each time. The Potency result in [8], in assay [9], in [10], in [11], in [12] and in [13] was “inactive” throughout. Besides, the Potency result in assay [14], in assay [15], in [16], in assay [17], in [18] and in [19] was “inactive” throughout.
As for `Nc1ccc(S(=O)(=O)NCc2ccccc2)cc1`, the activity, negative = inhibition was 4.25% in [1] (parasite line A) and 6.29% in assay [1] (parasite line B). The Potency entry in assay [2], in assay [3], in [4], in assay [5], in assay [6] and in assay [7] was “inactive” each time. In addition, the Potency result in assay [8], in [9], in assay [10], in [11], in [12] and in assay [13] was “inactive” in each case. The Potency result in assay [14], in assay [15], in [16], in [17], in assay [18] and in [19] was “inactive” each time.
Turning to `CCN(CC)CCNC(=O)c1cc(Br)c(N)cc1OC`, the activity, negative = inhibition is 1.38% in assay [1] (parasite line A) and 3.74% in assay [1] (parasite line B). Besides, the Potency entry in assay [2], in [3], in [4], in assay [5], in [6] and in assay [7] was “inactive” throughout. Also, the Potency result in [8], in [9], in assay [10], in assay [11], in assay [12] and in assay [13] was “inactive” in each case. For the same molecule, the Potency result in [14], in assay [15], in [16], in [17], in assay [18] and in assay [19] was “inactive” throughout.
Regarding `CC(=O)OC[C@H]1O[C@@H](n2ncc(=O)[nH]c2=O)[C@H](OC(C)=O)[C@@H]1OC(C)=O`, the values for the activity, negative = inhibition in assay [1] (parasite line A) and in [1] (parasite line B) were 3.78% and 0.953%, respectively. In addition, the Potency entry in [2], in [3], in assay [4], in assay [5], in assay [6] and in [7] was “inactive” throughout. The Potency entry in [8], in [9], in assay [10], in assay [11], in assay [12] and in assay [13] was “inactive” each time. The Potency result in assay [14], in [15], in [16], in [17], in assay [18] and in [19] was “inactive” each time.
Take `NCCNC(=O)c1ccc(Cl)cn1`: the values for the activity, negative = inhibition in assay [1] (parasite line A) and in assay [1] (parasite line B) were -3.24% and -5.67%, respectively. The Potency result in [2], in assay [3], in [4], in assay [5], in [6] and in [7] was “inactive” in each case. In addition, the Potency entry in assay [8], in assay [9], in assay [10], in assay [11], in [12] and in assay [13] was “inactive” each time. For the same molecule, the Potency result in assay [14], in [15], in assay [16], in assay [17], in [18] and in [19] was “inactive” each time.
